Laboratory results: PubChem BioAssay (NCATS)
Records with an inconclusive call do not appear. The source made the active and inactive calls. Unless noted, the call rests on the fitted dose curve; in most records, active means well fitted curve in the direction sought with a large enough effect; inconclusive means small, poorly fitted or top-dose-only effect, or another doubt; inactive means no such curve, though single readings can be large; an effect the other way counts as inactive or inconclusive.

Legend:
[1] = qHTS for Inhibitors of Cell Surface uPA Generation: Validation Assay (AID 493164); further: 0% is about no effect
Outline: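 RAW 264.7 cells (4000/well) were plated overnight, then exposed for 18 h at 37 C, 5% CO2 to compounds in a 7-point 1:5 titration (2.45 nM–38.3 uM final). Intracellular ATP was read by ATP-Lite luminescence.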

[2] = target: Galactokinase (Homo sapiens) (UniProt P51570); experiment: qHTS Validation Assay for Inhibitors of Human Galactokinase (GALK) (AID 493189); further: potency means the concentration at half of the fitted maximal effect
Outline: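 5 nM GALK / 100 uM galactose / 35 uM ATP, 20 mM HEPES pH8.0, 5 mM MgCl2, 60 mM NaCl, 1 mM DTT, 0.01% BSA (final). RT 1 h; Kinase-Glo Plus luminescence.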

[3] = Validation screen for small molecules that induce DNA re-replication in SW480 colon adenocarcinoma cells (AID 504364); further: 0% is about no effect
Outline: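 250 cells/well; compound pinned in; 48 hr, 37 C, 5% CO2; Hoechst added, 40 min; nuclear fluorescence imaged, 405 ex / 500-530 em; re-replication scored as increase in high-intensity nuclei.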

[4] = target: Peptidyl-prolyl cis-trans isomerase NIMA-interacting 1 (Homo sapiens) (UniProt Q13526); experiment: qHTS Validation Assay to Find Inhibitors of Pin1 (AID 504536; active means well fitted inhibition curve with a large enough effect in the polarisation, with a control signal flat, not every such curve was filed as active; the % refers to the polarisation; further: potency means the concentration at half of the fitted maximal effect)
Outline: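 Fluorescence polarization competition: compounds (titration) displace HiFluor-488-labeled Pin1-1b peptide from Pin1 (0.3 uM final) in pH 7.5 HEPES buffer with DTT, 10 min at room temperature; %Activity normalized to no-enzyme wells, curves fitted.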

[5] = target: Phosphoglycerate kinase, glycosomal (Trypanosoma brucei brucei) (UniProt P07378); experiment: qHTS Validation Assay to Find Inhibitors of Phosphoglycerate Kinase (AID 504547);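 further: control wells lack PGK and mark full inhibition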
Outline: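 Inhibition of the enzyme is judged by a Kinase-Glo Plus luminescent signal following a one-hour incubation at room temperature. Because 1,3-BPG is unstable, it is made in situ by GAPDH at 100nM final; no-PGK wells define the baseline.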

[6] = target: Ubiquitin carboxyl-terminal hydrolase 1 (Homo sapiens) (UniProt O94782); experiment: Inhibitors of USP1/UAF1: Pilot qHTS (AID 504865); further: nearly all actives have a fitted effect of over 35% in size; further: potency means the concentration at half of the fitted maximal effect
Outline: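 In 50mM HEPES pH 7.8 containing 0.5mM EDTA, 1mM TCEP, 0.1 mg/ml BSA and 0.01% Tween-20, 1nM USP1/UAF1 is exposed to compound for 15 min, then Ub-Rho (150nM final) is added and fluorescence is read over time.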

[7] = qHTS for Inhibitors of ATXN expression: Validation of Cytotoxic Assay (AID 588349); further: on the % scale 0 is the no-effect control and ±100 the full control effect
Outline: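 Read-out: ATP-based luminescence (CellTiter Glo) reflecting viability of HEK293 cells after 72 hr incubation at 37 degrees C with a concentration series of each compound.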

[8] = qHTS for Inhibitors of ATXN expression: Validation (AID 588378); further: series mostly up to about 57 µM; on the % scale 0 is the no-effect control and ±100 the full control effect; nearly all actives have a fitted effect of over 75% in size
Outline: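 Compounds were pinned onto attached HEK293 cells carrying an ATXN2-firefly luciferase construct and incubated 24 hrs at 37 degrees C. Each well then received a fluorescent viability reagent followed by luciferase substrate for end-point luminescence.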

[9] = target: DNA dC->dU-editing enzyme APOBEC-3G (Homo sapiens) (UniProt Q9HC16); experiment: qHTS for inhibitors of Vif-A3G interactions: Validation (AID 588379); further: 0% is about no effect
Outline: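 HeLa cells stably expressing Vif and A3G-eYFP, 700 cells/well, incubated overnight at 37 deg C, then exposed to compound overnight at 37 deg C. Inhibition of Vif-mediated degradation read as increased yellow fluorescence (Ex 488/Em 500-530) by laser-scanning cytometry.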

[10] = target: phosphoglycerate mutase (Leishmania major) (UniProt Q4Q090); experiment: qHTS Validation Assay to Find Inhibitors of Phosphoglycerate Mutase (AID 504548); conditions: Potency: inhibition qHTS;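 further: end-point luminescence from Kinase-GloPlus after the PGAM reaction; series mostly up to about 58 µM; on the % scale 0 is the no-effect control and ±100 the full control effect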
Outline: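 Inhibition of L. major PGAM was assessed by Kinase-GloPlus luminescence following a 45-minute room-temperature reaction with enzyme at 1.25nM final.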

[11] = Nrf2 qHTS screen for inhibitors: Validation (AID 493153; active means well fitted inhibition curve with a large enough effect in the main read-out, with a control signal flat, not every such curve was filed as active); conditions: Potency: luciferase luminescence; viability change: measured here: cytotoxicity max response
Outline: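 Luminescence from an ARE-firefly luciferase reporter in A549 cells gives Nrf2 inhibition; an earlier CellTiter-Fluor fluorescent read flags cytotoxicity. Cells in 5% FBS OPTI-MEM received compound dilution series for 18-24 h at 37°C.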

[12] = target: Estrogen receptor (Homo sapiens) (UniProt P03372); experiment: qHTS assay for small molecule antagonists of estrogen receptor alpha signaling (AID 588513; active means well fitted curve in the direction sought with a large enough effect in the signal ratio, with a control signal flat, not every such curve was filed as active; the % refers to the signal ratio; further: on the % scale 0 is the no-effect control and ±100 the full control effect)
Outline: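 Fluorescence from CCF4 substrate after 2 h at room temperature gave reporter activity; cells had been exposed to compound and 0.5nM 17-beta-estradiol for 18 h at 37 C. Hill-equation fitting yielded IC50 and maximal response.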

[13] = target: Estrogen receptor (Homo sapiens) (UniProt P03372); experiment: qHTS assay for small molecule agonists of estrogen receptor alpha signaling (AID 588514; calls by dose curve;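 further: 0% = vehicle only and 100% = reference agonist; nearly all actives have a fitted effect of over 70% in size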)
Outline: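 Cells were plated at 5000/well, incubated 4 hrs at 37 C, dosed with compound titration series, incubated 18 hrs at 37 C, loaded with CCF4 dye for 2 hrs at RT, then fluorescence was read.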

[14] = target: Androgen receptor (Homo sapiens) (UniProt P10275); experiment: qHTS assay for small molecule agonists of androgen receptor signaling (AID 588515; active means well fitted curve in the direction sought with a large enough effect in the signal ratio, with a control signal flat; the % refers to the signal ratio; further: on the % scale 0 is the no-effect control and ±100 the full control effect); conditions: AR-UAS-bla HEK293, beta-lactamase ratio, agonist 16 h; stronger effect = higher value
Outline: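 EC50 and efficacy came from Hill fits of titrations (up to 92 uM) normalized to 30 nM R1881 as 100% and DMSO as 0%. Compound exposure was 16 h at 37 C on AR-UAS-bla HEK293 cells, with a 405/460/530 nm CCF4 fluorescence read.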

[15] = target: Androgen receptor (Homo sapiens) (UniProt P10275); experiment: qHTS assay for small molecule antagonists of androgen receptor signaling (AID 588516; active means well fitted curve in the direction sought with a large enough effect in the signal ratio, with a control signal flat, not every such curve was filed as active; the % refers to the signal ratio; further: on the % scale 0 is the no-effect control and ±100 the full control effect)
Outline: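 Cells were plated and incubated 5 h, compounds added in titration, then R1881 (10 nM final) as agonist. After 16 h at 37 C, CCF4 substrate was loaded for 2 h at room temperature and fluorescence measured.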

[16] = target: Bile acid receptor (Homo sapiens) (UniProt Q96RI1); experiment: qHTS assay for small molecule antagonists of farnesoid X receptor signaling (AID 588526; calls by dose curve; further: on the % scale 0 is the no-effect control and ±100 the full control effect)
Outline: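 Beta-lactamase reporter antagonist mode: HEK293T FXR-UAS-bla cells, titrated compound, CDCA stimulation, 16 h 37 C, CCF4 dye 2 h RT. Data normalized to CDCA 50 uM and DMSO; Hill-fit IC50.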

[17] = target: Glucocorticoid receptor (Homo sapiens) (UniProt P04150); experiment: qHTS assay for small molecule agonists of glucocorticoid receptor signaling (AID 588532; active means well fitted curve in the direction sought with a large enough effect in the signal ratio, with a control signal flat; the % refers to the signal ratio;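 further: 100% = dexamethasone at 0.1 µM and 0% = DMSO only wells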); conditions: HeLa MMTV-bla, beta-lactamase ratio, agonist, 18 h; stronger effect = higher value; percent of dexamethasone control, DMSO zero
Outline: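 Using MMTV-bla HeLa cells in medium with 1% stripped FBS and 25 mM HEPES, compounds were titrated and incubated overnight-length (18 h). Beta-lactamase cleavage of CCF4 was quantified by dual-emission fluorescence.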

[18] = target: Glucocorticoid receptor (Homo sapiens) (UniProt P04150); experiment: qHTS assay for small molecule antagonists of glucocorticoid receptor signaling (AID 588533; active means well fitted inhibition curve with a large enough effect in the signal ratio, with a control signal flat, not every such curve was filed as active; the % refers to the signal ratio)
Outline: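 Antagonist-mode qHTS: compound titrations added to GRE-bla HeLa cells, then dexamethasone 2 nM final; 18 h, 37 C. CCF4 FRET fluorescence normalized to dexamethasone and DMSO; IC50 from Hill fit.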

Chain of Galactokinase (Homo sapiens) (P51570 whole entry, looked up): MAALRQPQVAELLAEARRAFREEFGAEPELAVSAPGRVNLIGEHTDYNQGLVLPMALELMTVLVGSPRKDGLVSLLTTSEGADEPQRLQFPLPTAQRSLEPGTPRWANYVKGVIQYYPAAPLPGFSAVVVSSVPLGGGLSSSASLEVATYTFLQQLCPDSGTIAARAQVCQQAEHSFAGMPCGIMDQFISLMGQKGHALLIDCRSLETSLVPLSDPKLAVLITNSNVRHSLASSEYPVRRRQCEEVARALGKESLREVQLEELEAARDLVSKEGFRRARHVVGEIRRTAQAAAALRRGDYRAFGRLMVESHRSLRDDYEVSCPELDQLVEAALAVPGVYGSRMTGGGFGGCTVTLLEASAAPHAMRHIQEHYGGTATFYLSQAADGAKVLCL
Chain of Ubiquitin carboxyl-terminal hydrolase 1 (Homo sapiens) (O94782 whole entry, looked up): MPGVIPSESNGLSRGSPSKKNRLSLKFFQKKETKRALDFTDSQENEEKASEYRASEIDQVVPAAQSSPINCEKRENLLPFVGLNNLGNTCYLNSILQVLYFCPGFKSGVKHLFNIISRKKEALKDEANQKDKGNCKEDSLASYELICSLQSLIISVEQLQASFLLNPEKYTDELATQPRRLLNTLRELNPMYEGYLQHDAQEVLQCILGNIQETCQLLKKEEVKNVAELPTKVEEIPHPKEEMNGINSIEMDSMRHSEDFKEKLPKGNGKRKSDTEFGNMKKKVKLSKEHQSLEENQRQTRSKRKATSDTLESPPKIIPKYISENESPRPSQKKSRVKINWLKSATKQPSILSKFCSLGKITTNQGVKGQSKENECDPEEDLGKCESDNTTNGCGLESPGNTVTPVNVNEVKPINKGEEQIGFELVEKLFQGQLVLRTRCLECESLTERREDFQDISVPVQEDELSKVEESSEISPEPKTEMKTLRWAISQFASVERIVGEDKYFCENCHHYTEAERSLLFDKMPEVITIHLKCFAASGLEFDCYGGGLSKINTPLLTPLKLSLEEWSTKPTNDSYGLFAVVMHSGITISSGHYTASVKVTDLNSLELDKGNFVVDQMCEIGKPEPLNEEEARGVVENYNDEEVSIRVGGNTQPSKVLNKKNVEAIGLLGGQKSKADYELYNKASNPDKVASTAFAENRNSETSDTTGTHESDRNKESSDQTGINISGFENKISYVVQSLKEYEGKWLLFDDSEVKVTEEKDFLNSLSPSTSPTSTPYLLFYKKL
Chain of DNA dC->dU-editing enzyme APOBEC-3G (Homo sapiens) (Q9HC16 whole entry, looked up): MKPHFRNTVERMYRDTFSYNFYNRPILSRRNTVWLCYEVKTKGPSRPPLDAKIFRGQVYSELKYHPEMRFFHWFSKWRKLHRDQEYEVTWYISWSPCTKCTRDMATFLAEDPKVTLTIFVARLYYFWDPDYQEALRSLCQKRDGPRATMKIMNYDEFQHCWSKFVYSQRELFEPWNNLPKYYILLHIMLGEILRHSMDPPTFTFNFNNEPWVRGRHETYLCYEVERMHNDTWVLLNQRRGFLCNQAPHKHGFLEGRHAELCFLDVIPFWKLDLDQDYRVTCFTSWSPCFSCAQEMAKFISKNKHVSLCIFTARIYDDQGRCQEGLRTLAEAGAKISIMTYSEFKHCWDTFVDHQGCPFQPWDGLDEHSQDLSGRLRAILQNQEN
Chain of Peptidyl-prolyl cis-trans isomerase NIMA-interacting 1 (Homo sapiens) (Q13526 whole entry, looked up): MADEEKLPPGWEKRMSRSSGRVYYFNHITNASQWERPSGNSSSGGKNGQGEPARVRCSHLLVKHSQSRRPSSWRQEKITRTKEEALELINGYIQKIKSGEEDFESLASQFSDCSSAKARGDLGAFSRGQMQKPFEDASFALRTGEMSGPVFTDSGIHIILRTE
Chain of phosphoglycerate mutase (Leishmania major) (Q4Q090 1-553): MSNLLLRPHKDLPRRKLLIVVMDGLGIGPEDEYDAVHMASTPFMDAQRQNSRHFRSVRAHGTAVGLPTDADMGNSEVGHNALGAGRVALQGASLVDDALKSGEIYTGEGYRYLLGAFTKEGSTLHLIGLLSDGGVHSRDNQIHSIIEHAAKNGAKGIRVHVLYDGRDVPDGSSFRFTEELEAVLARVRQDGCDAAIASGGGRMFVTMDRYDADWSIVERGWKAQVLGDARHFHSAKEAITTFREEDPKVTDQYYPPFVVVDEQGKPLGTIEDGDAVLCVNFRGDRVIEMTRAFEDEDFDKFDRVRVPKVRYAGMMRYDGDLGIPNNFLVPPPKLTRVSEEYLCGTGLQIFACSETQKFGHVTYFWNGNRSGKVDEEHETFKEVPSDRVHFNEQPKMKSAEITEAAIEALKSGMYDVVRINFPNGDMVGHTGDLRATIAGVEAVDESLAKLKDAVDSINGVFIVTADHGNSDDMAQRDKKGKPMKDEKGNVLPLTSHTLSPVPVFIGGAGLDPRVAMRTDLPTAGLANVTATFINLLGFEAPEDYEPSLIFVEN
Chain of Phosphoglycerate kinase, glycosomal (Trypanosoma brucei brucei) (P07378 whole entry, looked up): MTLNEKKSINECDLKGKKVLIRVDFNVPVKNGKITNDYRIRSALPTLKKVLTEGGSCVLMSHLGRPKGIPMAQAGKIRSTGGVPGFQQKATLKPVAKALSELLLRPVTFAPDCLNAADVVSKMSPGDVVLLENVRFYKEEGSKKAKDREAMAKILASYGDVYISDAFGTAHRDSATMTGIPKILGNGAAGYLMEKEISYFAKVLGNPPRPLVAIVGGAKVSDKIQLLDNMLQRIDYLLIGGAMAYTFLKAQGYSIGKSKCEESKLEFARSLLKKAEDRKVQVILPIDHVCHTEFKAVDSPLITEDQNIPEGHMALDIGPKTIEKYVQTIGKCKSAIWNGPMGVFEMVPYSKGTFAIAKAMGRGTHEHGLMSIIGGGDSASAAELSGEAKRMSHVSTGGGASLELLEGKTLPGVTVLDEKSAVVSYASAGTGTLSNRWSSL
Chain of Androgen receptor (Homo sapiens) (P10275 whole entry, looked up): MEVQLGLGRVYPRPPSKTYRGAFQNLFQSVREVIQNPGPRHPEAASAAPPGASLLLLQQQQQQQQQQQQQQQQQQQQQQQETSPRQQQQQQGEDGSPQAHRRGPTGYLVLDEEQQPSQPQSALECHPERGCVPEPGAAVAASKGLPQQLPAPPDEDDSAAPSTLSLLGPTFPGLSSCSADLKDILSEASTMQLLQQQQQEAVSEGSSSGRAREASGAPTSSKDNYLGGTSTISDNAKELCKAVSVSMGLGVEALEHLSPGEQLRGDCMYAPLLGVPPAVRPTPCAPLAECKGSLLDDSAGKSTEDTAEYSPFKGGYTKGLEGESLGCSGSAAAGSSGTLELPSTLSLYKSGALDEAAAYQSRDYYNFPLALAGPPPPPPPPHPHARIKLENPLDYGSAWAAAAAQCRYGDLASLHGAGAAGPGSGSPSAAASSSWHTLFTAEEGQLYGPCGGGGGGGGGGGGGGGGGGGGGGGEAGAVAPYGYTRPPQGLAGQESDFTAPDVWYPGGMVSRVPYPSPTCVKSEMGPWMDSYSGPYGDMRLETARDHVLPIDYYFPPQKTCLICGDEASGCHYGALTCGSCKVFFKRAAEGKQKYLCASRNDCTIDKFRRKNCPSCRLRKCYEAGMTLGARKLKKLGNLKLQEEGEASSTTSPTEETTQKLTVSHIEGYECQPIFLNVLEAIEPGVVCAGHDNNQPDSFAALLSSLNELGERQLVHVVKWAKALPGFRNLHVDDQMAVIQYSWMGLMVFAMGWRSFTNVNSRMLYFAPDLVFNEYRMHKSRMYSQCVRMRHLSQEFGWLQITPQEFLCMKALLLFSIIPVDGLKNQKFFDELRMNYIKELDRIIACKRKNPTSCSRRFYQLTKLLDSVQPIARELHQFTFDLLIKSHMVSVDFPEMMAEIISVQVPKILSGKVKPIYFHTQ
Chain of Glucocorticoid receptor (Homo sapiens) (P04150 whole entry, looked up): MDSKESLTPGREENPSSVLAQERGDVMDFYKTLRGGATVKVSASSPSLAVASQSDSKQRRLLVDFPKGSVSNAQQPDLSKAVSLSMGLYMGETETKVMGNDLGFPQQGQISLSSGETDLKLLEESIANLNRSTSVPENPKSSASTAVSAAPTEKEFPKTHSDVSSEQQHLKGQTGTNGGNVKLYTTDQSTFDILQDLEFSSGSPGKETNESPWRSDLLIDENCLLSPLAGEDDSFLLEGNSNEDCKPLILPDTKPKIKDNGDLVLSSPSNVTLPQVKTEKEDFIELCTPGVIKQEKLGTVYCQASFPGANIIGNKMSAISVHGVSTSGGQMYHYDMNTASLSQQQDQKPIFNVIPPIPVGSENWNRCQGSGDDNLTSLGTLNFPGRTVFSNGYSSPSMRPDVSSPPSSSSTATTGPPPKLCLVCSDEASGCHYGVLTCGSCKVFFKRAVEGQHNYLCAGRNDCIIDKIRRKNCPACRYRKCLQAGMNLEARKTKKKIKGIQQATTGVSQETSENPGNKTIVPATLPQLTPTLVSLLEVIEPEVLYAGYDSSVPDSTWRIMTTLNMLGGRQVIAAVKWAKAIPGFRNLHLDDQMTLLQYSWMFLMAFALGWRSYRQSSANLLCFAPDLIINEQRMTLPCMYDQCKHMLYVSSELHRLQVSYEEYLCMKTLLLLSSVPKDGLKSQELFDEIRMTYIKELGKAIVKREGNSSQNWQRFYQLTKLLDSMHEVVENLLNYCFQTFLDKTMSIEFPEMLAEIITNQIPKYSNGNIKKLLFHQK
Chain of Estrogen receptor (Homo sapiens) (P03372 whole entry, looked up): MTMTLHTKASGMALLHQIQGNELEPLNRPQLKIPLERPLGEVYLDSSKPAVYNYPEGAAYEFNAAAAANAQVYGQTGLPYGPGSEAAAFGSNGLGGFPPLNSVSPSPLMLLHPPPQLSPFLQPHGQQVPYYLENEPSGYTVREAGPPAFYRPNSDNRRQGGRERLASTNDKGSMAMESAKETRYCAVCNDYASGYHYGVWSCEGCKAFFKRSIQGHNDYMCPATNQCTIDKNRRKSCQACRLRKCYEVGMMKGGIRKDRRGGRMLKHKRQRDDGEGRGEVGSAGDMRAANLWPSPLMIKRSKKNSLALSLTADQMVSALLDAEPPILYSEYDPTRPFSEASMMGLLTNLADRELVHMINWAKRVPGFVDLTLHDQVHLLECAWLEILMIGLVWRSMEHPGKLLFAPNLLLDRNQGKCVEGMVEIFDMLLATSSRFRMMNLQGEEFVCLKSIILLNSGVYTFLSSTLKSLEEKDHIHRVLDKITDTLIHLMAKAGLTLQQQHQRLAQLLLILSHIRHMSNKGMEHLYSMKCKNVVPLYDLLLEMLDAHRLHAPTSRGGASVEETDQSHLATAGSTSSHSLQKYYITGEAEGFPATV

NC(N)=NC(N)=Nc1cccc(Cl)c1
inactive: outcome [1] | Potency [2] | Potency [3] | Potency [4] | Potency [5] | Potency [6] | Potency [7] | Potency [8] | Potency [9]

O=C(O)C1=CC(=C(c2ccc(O)c(C(=O)O)c2)c2ccc(O)c(C(=O)O)c2)C=CC1=O
inactive: outcome [1] | Potency [3] | Potency [7] | Potency [8]
active: Potency [2] 14.1 µM | Potency [4] 0.675 µM | Potency [6] 8.91 µM

CCCC(=O)NCCc1c2n(c3ccc(OC)cc13)CCCc1ccccc1-2
inactive: outcome [1] | Potency [2] | Potency [3] | Potency [4] | Potency [5] | Potency [10]

CC(C)NC[C@H](O)COc1cccc2ccccc12
-4.73%: viability change [11]
inactive: Potency [11] | Potency [4] | Potency [6] | Potency [7] | Potency [9]

[N-]=[N+]=Nc1ccc(C(=O)CSC[C@H](NC(=O)CC[C@H](N)C(=O)O)C(=O)NCC(=O)O)cc1
active: Potency [4] 23.9 µM | Potency [6] 35.5 µM
inactive: outcome [1] | Potency [2] | Potency [3] | Potency [8]

CC(C)(C)c1cc(/C=C(\C#N)C(N)=S)cc(C(C)(C)C)c1O
inactive: outcome [1] | Potency [2] | Potency [3]

NC(=O)c1ccccc1
inactive: outcome [1] | Potency [2] | Potency [3] | Potency [4] | Potency [5] | Potency [10] | Potency [6] | Potency [8] | outcome [12] | Potency [13] | activation [14] -3.5% | outcome [15] | outcome [16] | activation [17] -7.58% | Potency [18]

C=CC1(C)CC(=O)C2(O)C(C)(O1)C(OC(C)=O)C(O)C1C(C)(C)CCC(O)C12C (stereo not given)
inactive: outcome [1] | Potency [2] | Potency [3] | Potency [4] | Potency [5] | Potency [10] | Potency [6] | Potency [7] | Potency [8]

C=C1C(=O)O[C@@H]2[C@H]3O[C@]3(C)CCC=C(C)CC[C@@H]12
inactive: outcome [1] | Potency [2] | Potency [3] | Potency [4] | Potency [5] | Potency [10] | Potency [6] | Potency [9]

COc1ccccc1N1CCN(CCN(C(=O)c2ccc(F)cc2)c2ccccn2)CC1
inactive: outcome [1] | Potency [2] | Potency [3] | Potency [4] | Potency [10] | Potency [6] | Potency [8]

O=C(O)/C=C/c1ccc(O)c(O)c1
inactive: outcome [1] | Potency [2] | Potency [3] | Potency [4] | Potency [10] | Potency [6] | Potency [7] | Potency [9]

CC(C)C[C@H](NC(=O)C1OC1C(=O)O)C(=O)NCCCCN=C(N)N (stereo not given in full)
inactive: outcome [1] | Potency [2] | Potency [3] | Potency [4] | Potency [5] | Potency [10] | Potency [6]

O=S(=O)(c1cccc2c(Cl)cccc12)N1CCCNCC1
inactive: outcome [1] | Potency [2] | Potency [3] | Potency [4] | Potency [5] | Potency [10] | Potency [6] | Potency [7] | Potency [9]

CCn1c(=O)[nH]c2cc(Cl)c(Cl)cc21
inactive: outcome [1] | Potency [2] | Potency [3] | Potency [4] | Potency [5] | Potency [10] | Potency [6] | Potency [7] | Potency [8] | Potency [9]
